This note sets out measurements from the supplement of paper PMC10849652.

About 7,900 targets were measured; listed, in parts, are those with a hit and a random draw of the rest. About 0.6% of all pairs of compound and target were hits.

Chain of UniProt O75822 (O75822 whole entry, looked up): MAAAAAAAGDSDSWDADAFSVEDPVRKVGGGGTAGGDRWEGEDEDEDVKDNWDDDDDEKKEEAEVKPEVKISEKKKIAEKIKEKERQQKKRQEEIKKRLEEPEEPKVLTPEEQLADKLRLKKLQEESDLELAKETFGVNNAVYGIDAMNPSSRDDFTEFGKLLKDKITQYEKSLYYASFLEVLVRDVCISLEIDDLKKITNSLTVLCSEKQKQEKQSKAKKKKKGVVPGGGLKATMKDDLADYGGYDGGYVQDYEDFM
Chain of UniProt Q8IYI6 (Q8IYI6 whole entry, looked up): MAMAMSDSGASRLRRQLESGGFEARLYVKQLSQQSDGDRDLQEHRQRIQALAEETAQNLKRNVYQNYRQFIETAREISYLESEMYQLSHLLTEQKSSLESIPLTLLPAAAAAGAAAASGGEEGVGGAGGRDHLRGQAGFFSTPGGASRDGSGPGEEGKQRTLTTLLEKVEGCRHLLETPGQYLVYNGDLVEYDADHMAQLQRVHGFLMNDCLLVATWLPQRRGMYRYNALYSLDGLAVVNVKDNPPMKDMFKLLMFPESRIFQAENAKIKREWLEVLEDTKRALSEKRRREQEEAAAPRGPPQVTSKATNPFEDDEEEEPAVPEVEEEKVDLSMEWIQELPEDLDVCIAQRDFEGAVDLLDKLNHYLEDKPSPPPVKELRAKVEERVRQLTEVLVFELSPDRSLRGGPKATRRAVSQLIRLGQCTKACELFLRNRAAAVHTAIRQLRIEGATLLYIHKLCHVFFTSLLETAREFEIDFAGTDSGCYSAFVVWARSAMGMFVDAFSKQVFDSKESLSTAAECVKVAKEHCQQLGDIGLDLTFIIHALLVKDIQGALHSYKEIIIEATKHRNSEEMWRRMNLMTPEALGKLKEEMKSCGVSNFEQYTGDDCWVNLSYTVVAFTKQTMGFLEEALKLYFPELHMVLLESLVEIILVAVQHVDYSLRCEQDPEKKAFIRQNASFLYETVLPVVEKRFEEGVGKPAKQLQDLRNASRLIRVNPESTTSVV
Chain of UniProt P50570 (P50570 whole entry, looked up): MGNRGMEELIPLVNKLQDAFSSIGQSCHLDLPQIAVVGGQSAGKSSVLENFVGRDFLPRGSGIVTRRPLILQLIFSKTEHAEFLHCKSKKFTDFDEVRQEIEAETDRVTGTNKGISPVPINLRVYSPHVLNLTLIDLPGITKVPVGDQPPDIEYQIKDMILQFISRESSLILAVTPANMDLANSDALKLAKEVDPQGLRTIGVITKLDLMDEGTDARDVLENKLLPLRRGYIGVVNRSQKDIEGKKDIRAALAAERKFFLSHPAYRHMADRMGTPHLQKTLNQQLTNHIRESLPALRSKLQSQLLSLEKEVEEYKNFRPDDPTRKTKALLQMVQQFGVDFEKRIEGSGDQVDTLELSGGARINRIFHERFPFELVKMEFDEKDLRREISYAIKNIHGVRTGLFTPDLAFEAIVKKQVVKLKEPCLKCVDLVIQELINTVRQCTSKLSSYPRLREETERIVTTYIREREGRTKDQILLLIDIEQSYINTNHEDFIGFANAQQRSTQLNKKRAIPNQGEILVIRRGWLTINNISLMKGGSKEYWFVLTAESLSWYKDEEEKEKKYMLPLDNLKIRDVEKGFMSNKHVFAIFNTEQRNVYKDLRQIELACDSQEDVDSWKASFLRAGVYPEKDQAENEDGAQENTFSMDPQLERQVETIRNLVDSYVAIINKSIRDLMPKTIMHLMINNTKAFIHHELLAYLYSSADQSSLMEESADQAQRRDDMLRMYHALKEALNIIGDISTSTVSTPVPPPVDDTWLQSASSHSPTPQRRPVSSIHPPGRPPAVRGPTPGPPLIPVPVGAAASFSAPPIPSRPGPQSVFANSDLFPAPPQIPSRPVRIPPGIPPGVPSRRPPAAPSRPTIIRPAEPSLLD
Chain of UniProt P98173 (P98173 whole entry, looked up): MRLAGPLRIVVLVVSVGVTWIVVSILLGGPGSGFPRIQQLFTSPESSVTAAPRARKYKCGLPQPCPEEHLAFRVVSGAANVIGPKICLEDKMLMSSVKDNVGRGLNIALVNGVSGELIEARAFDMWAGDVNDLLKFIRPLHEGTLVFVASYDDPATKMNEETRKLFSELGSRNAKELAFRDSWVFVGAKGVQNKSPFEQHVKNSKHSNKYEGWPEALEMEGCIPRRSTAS
Chain of UniProt Q96G46 (Q96G46 whole entry, looked up): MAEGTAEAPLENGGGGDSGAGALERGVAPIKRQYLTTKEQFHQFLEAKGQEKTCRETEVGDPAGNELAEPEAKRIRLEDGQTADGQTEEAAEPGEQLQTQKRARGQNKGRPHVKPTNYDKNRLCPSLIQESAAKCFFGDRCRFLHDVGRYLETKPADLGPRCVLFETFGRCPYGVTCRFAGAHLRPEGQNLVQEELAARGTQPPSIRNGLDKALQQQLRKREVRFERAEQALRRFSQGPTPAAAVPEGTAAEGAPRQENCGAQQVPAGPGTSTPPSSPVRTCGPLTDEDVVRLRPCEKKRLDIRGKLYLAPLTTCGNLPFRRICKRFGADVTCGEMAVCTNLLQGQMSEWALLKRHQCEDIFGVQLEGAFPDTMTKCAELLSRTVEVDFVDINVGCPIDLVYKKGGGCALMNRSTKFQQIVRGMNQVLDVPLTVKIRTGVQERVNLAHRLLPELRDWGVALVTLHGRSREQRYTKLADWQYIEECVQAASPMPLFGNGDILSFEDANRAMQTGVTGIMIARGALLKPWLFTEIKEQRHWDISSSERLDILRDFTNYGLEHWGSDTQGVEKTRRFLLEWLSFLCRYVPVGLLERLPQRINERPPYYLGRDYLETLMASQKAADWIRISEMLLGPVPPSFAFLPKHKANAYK
Chain of UniProt Q15910 (Q15910 whole entry, looked up): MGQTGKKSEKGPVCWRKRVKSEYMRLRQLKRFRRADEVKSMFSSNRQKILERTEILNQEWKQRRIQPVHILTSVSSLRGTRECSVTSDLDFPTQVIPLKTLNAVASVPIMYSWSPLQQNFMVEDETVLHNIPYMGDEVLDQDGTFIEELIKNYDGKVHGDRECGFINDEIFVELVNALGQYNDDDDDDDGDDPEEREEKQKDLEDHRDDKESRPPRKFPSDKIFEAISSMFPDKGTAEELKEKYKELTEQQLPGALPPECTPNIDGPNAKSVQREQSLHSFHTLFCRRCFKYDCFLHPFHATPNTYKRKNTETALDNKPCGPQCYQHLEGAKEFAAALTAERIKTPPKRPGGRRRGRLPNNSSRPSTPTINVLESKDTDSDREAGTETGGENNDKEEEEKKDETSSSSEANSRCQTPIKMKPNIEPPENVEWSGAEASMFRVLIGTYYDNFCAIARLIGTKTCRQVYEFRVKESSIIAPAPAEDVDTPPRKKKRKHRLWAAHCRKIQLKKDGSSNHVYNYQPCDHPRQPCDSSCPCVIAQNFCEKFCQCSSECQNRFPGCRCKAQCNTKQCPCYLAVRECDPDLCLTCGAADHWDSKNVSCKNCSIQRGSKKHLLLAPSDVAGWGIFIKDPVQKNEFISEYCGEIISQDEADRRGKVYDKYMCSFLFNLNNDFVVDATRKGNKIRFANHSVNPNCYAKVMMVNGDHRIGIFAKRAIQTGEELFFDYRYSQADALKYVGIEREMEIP
Chain of UniProt P39880 (P39880 whole entry, looked up): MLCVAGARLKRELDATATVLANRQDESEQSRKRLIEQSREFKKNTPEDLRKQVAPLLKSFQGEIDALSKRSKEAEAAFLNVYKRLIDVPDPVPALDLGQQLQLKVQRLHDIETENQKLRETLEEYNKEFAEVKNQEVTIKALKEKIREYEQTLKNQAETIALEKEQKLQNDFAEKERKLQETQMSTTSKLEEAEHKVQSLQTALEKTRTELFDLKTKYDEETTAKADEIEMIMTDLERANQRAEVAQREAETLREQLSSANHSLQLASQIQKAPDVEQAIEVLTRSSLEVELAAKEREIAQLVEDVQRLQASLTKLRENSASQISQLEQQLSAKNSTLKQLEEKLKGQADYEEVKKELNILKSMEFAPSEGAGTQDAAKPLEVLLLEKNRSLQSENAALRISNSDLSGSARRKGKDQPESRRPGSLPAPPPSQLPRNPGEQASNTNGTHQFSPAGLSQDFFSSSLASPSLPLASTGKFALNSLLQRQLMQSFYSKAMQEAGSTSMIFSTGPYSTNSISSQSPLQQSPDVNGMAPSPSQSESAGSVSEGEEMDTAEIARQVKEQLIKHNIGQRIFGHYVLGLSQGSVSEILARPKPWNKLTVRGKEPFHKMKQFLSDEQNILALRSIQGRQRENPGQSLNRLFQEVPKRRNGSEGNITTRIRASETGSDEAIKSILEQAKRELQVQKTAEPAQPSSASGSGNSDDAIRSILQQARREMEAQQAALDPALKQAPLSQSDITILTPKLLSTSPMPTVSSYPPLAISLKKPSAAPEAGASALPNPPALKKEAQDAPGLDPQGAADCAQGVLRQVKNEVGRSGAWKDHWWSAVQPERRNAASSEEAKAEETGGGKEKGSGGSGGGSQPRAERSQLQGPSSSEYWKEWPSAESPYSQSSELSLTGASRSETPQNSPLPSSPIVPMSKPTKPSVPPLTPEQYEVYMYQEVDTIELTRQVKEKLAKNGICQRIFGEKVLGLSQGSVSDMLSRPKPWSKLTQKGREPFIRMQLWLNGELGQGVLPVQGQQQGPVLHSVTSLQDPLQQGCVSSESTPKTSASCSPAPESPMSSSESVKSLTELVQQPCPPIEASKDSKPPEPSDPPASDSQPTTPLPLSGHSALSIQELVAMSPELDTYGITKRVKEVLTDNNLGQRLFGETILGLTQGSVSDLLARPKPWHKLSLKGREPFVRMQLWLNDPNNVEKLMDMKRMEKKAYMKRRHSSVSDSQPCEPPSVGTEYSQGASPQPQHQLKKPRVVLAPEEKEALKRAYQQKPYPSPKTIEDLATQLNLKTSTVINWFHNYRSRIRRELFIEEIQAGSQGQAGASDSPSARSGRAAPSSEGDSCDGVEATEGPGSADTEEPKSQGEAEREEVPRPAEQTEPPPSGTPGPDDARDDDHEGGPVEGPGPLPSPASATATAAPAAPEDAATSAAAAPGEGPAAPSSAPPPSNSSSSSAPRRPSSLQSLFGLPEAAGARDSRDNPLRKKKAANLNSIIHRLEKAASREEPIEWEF

Compound in this assay: C#Cc1cccc(Nc2ncnc3cc(OCCOC)c(OCCOC)cc23)c1 [erlotinib]
Put plainly: log2 fold change, soluble protein after heating vs DMSO (PISA); higher = thermal stabilisation; K562 cells, 10 uM, 30 min; active = over 0.2 and 3.5 SD of the protein, either way, in both replicates (recomputed). The essentials: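 K562 cells at 2×10^6 cells/mL were given 10 μM compound for 30 min. Aliquots then went through 3 min of heating across 48°C-58°C, were pooled, and were extracted in PBS with 0.5% NP-40 at 4°C, and the supernatant after 21,000xg for 90 min was quantified by TMTpro 16plex LC-MS/MS with channel sums equalised. Thermal stability relative to control samples, from duplicates, is given as log2 fold change.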
For EIF2AK3 (UniProt Q9NZJ5), the log2 fold change is 0.056 (inactive).

With DCUN1D1 (UniProt Q96GG9), the log2 fold change was -0.038 (inactive).

In the case of EIF3J isoform 2 (UniProt O75822), the log2 fold change is 0.094 (inactive).

Regarding DCAF10 (UniProt Q5QP82), the log2 fold change is 0.01 (inactive).

Turning to DENND10 (UniProt Q8TCE6), the log2 fold change is -0.01 (inactive).

Turning to EIF2AK1 (UniProt Q9BQI3), the log2 fold change was -0.002 (inactive).

Consider FAM3A (UniProt P98173), for which the log2 fold change is -0.064 (inactive).

In the case of ELOVL5 isoform 2 (UniProt Q9NYP7), the log2 fold change was 0.03 (inactive).

Regarding DEGS1 (UniProt O15121), the log2 fold change is -0.075 (inactive).

For the target DHCR7 (UniProt Q9UBM7), the log2 fold change was 0.113 (inactive).

On to EIF4G3 isoform 3 (UniProt O43432), for which the log2 fold change is 0.047 (inactive).

In the case of EIF3J (UniProt O75822), the log2 fold change is 0.056 (inactive).

For the target E2F4 (UniProt Q16254), the log2 fold change is 0.021 (inactive).

As to DOHH (UniProt Q9BU89), the log2 fold change is -0.001 (inactive).

Take ERLIN2 (UniProt O94905): the log2 fold change was -0.073 (inactive).

As to DPYSL2 (UniProt Q16555), the log2 fold change was -0.02 (inactive).

ELAC1 (UniProt Q9H777): the log2 fold change is 0.035 (inactive).

With EEF1A1 (UniProt P68104), the log2 fold change is -0.083 (inactive).

In the case of EHBP1L1 (UniProt Q8N3D4), the log2 fold change was -0.005 (inactive).

As for EXOC8 (UniProt Q8IYI6), the log2 fold change was 0.048 (inactive).

As for DYNC1I2 isoform 2 (UniProt Q13409), the log2 fold change is 0.018 (inactive).

Turning to DTWD1 (UniProt Q8N5C7), the log2 fold change was 0.072 (inactive).

Consider DOLPP1 (UniProt Q86YN1), for which the log2 fold change is 0.049 (inactive).

In the case of ERCC6 (UniProt Q03468), the log2 fold change is -0.036 (inactive).

Consider CUX1 isoform 3 (UniProt P39880), for which the log2 fold change is 0.013 (inactive).

Regarding ELOVL7 (UniProt A1L3X0), the log2 fold change is -0.008 (inactive).

As to DUS3L (UniProt Q96G46), the log2 fold change was -0.073 (inactive).

EIF2S3 (UniProt P41091): the log2 fold change was -0.028 (inactive).

On to EGR1 (UniProt P18146), for which the log2 fold change was -0.105 (inactive).

For DDX27 (UniProt Q96GQ7), the log2 fold change is 0.104 (inactive).

For the target EED, A0A5F9ZI63, the log2 fold change is 0.056 (inactive).

On to ELF1 (UniProt P32519), for which the log2 fold change is -0.016 (inactive).

As to EZH2 isoform 2 (UniProt Q15910), the log2 fold change was -0.036 (inactive).

In the case of DNM2 (UniProt P50570), the log2 fold change is 0.042 (inactive).

For EXOSC10 (UniProt Q01780), the log2 fold change is 1.07 (inactive).

For the target FAM117B (UniProt Q6P1L5), the log2 fold change was 0.088 (inactive).

Take DBN1 isoform 3 (UniProt Q16643): the log2 fold change was -0.095 (inactive).

For EIF4A1 (UniProt P60842), the log2 fold change is 0.036 (inactive).

Take FAM241A (UniProt Q8N8J7): the log2 fold change was -0.012 (inactive).
